A selection: hits, their analogues and other compounds. The true share with any hit is near 1.9%.
Bfl-1 A1 inh: inhibitors of the anti-apoptotic protein A1, read as caspase activation. MEF A1-2A-BIM cells, Caspase-Glo 3/7 luminescence, 3 h; percent of clofoctol response, vehicle zero. caspase activation, % (test concentration not listed). 330,000 compounds, 0.066% hits. AID 2462;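 active = over half of replicate activation scores above 10%, or exactly half above 10 with the replicate mean above 10; inconclusive = replicate mean below 10 yet half the replicates above 10; inactive = over half of replicates below 10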
GSIS activator: primary screen for activators of insulin secretion dependent on glucose, INS-1E cells, GLuc reporter luminescence; activation, % at 16.6 µM; 370,000 compounds, 0.61% hits; INS-1E GLuc reporter insulin secretion, 2-3 h; AID 743287;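 active = lowest replicate activation of at least 40%, so every replicate reaches that level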;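 note: 0% = median of neutral control wells and 100% = median of IBMX positive control wells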
Neddyl block: blocks human cullin neddylation | TR-FRET cullin neddylation, biochemical | AID 651699 | inhibition, % at 25 µM | P61081+Q13564 | 360,000 compounds, 0.58% hits; in the data active = inhibition above about 36%
Vif inh: HIV Vif inhibition. HEK293T cells, Vif self-association by quenched fluorescence, imaging, 24 h. inhibition, % at 7.49 µM. 340,000 compounds, 0.35% hits; in the data active = inhibition above about 50%, passing the limit was not always enough; inconclusive = no clear call, values can overlap the other calls; inactive = below about 31%
dFosB activator: mouse delta FosB homodimer activation | P13346 | purified delta FosB, TAMRA-CDK5 oligo fluorescence polarization; percent of positive-control signal above neutral wells | activation, % at 25 µM | 340,000 compounds, 0.99% hits;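 active = mean activation above about 17%, with every replicate also reaching it, limit read from the data, passing the limit was not always enough; inconclusive = only one of the two conditions met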
Target sequence (P13346 whole entry, looked up): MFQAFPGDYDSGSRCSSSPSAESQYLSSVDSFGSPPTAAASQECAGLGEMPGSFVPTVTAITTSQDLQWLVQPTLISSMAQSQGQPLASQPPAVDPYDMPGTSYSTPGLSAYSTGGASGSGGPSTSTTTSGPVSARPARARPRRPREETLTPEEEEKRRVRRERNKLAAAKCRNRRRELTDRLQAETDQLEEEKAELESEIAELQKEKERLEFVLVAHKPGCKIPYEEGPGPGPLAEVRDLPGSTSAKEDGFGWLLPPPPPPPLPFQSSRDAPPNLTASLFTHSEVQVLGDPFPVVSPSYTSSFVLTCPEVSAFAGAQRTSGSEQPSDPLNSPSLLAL
* hit, by the source's call; u = inconclusive; x = no result shown.

SMILES | Bfl-1 A1 inh | GSIS activator | Neddyl block | Vif inh | dFosB activator
CCOC(=O)c1ccccc1-n1c(C)cc(C2N=C(N)Nc3nc4ccccc4n32)c1C (stereo unspecified) | 0 | 2 | -14 | 5 | 45*
C[C@@H]1CN([C@H](C)CO)C(=O)c2ccccc2-c2ccccc2CO[C@H]1CN(C)C(=O)c1ccc(F)cc1 | x | 4 | x | x | x
CCOC(=O)CC(=O)CSc1ccc2nnc(-c3ccc(F)cc3)n2n1 | -1 | 1 | 40* | x | -9
O=C(Cn1c2ccc(F)cc2c2nc3n(c(=O)c21)CCS3)Nc1ccc(Cl)cc1F | 0 | -18 | 19 | -4 | 21*
CCNC(=O)C[C@H]1CC[C@@H]2[C@@H](COc3ccc(NC(=O)Nc4c(C)noc4C)cc3C(=O)N2C)O1 | x | 10 | x | x | x
COc1ccc(CCNc2oc(-c3ccc(OC)c(OC)c3)nc2P(=O)(OC)OC)cc1OC | 0 | 68* | x | x | -3
CS(=O)(=O)N1CCN(c2ccccc2NC(=O)c2ccco2)CC1 | 1 | 42* | 2 | 4 | 0
O=C(/C=C/c1ccc(Cl)cc1)c1ccc([N+](=O)[O-])o1 | 9.9* | -11 | -99 | -8 | -2
S=C(Nc1ccc2nc(-c3ccccn3)c(-c3ccccn3)nc2c1)N1CCCCC1 | x | x | 42* | 0 | -7
Cc1cc(C)c(S(=O)(=O)Nc2ccc3c4c(cccc24)CC3)c(C)c1 | 0 | -32 | 16 | 57* | 3
Cc1nnc(Sc2cc(NCCO)c([N+](=O)[O-])c3nonc23)s1 | x | 6 | -2 | -1 | 1
CCC(C)NC(=O)Cn1c(=O)n(-c2ccccc2)c(=O)c2ccc(C(=O)NCc3ccco3)cc21 (stereo unspecified) | 0 | x | 1 | 61* | 5
CCOC(=O)Cc1csc(NC(=O)c2cccc([N+](=O)[O-])c2)n1 | -1 | 179* | -23 | 3 | -5
C[C@H](CO)N1C[C@H](C)[C@@H](CN(C)S(C)(=O)=O)OCCCC[C@H](C)Oc2ccc(NC(=O)Nc3ccc(F)cc3)cc2C1=O | x | -3 | x | x | x
O=S(=O)(Nc1ccc(-c2nc3ccccc3o2)cc1)c1ccccc1 | -1 | x | 43* | -5 | -31
Cc1c(CN(C)C)c2c(n1Cc1ccccc1)C(=O)c1ccc(Br)cc1-2 | 0 | x | -28 | -5 | 19*
CCCC#Cc1cnc2c(c1)C(=O)N([C@H](C)CO)C[C@@H](C)[C@@H](CN(C)S(=O)(=O)c1cn(C)cn1)O2 | x | 7 | x | x | x
c1ccc(C[n+]2cccc3c4ccccc4ccc32)cc1 | 1 | x | 60* | 53* | 2
CCNC(=O)N(C)[C@H]1C[C@@H](c2ccccc2)N(C(C)=O)C[C@H]1CO | x | -7 | x | x | x
CCCC(=O)Nc1ccc2c(c1)OC[C@H](C)N(CCC)C[C@@H](C)[C@H](OC)CN(C)C2=O | x | 8 | x | x | x
Cc1noc(C)c1NC(=O)N[C@H]1CC[C@@H](CC(=O)Nc2ccc(-c3ccccc3)cc2)O[C@@H]1CO | x | 5 | x | x | x
O=C(O)Cn1c(=O)c(-c2ccccc2)nc2ccccc21 | 0 | 1 | 55* | -5 | -3
COc1ccc(S(=O)(=O)Nc2ccc3c(c2)C(=O)N([C@@H](C)CO)C[C@H](C)[C@@H](CN(C)S(=O)(=O)c2ccc(Cl)cc2)OCCCC[C@@H](C)O3)cc1 | x | -17 | x | x | x
COc1ccc(CCNC(=O)CSc2ccccc2)cc1OC | 0 | 73* | 6 | 10 | -1
Cc1noc(C)c1S(=O)(=O)Nc1ccc2c(c1)C(=O)N([C@@H](C)CO)C[C@@H](C)[C@@H](CN(C)C(=O)Nc1ccc3c(c1)OCO3)OCCCC[C@@H](C)O2 | x | 5 | x | x | x
SMILES | Bfl-1 A1 inh | GSIS activator | Neddyl block | Vif inh | dFosB activator
O=C(Nc1ccc(F)cc1)N1CCCCN2[C@@H](CO)[C@@H](c3ccc(C#Cc4ccccc4)cc3)[C@@H]2C1 | x | 44* | x | x | x
CCS(=O)(=O)N1CCCCN2[C@H](CO)[C@H](c3ccc(C#CC(C)(C)O)cc3)[C@H]2C1 | x | 5 | x | x | x
COc1ccc(C(=O)c2ccc(Cl)c([N+](=O)[O-])c2)cc1 | u | 1 | -27 | 69* | -4
O=C(CNC(=O)c1ccco1)NCc1ccc2c(c1)OCO2 | 0 | 19 | -1 | 1 | 2
COc1ccc(/C=C/C(=O)OCC(=O)Nc2cc(S(=O)(=O)N(C)C)ccc2Cl)cc1 | 0 | -2 | -3 | 22 | -6
C[C@H](CO)N1C[C@H](C)[C@H](CN(C)C(=O)Nc2ccc(F)cc2)Oc2ncc(C#CC3CC3)cc2C1=O | x | -7 | x | x | x
O=C(CCC(=O)N1CCN(c2ccccc2F)CC1)N1CCN(c2ccccc2)CC1 | 9.4* | -14 | 2 | -13 | -6
COc1ccc(NC(=O)Nc2ccc3c(c2)[C@@H]2C[C@H](CC(=O)NC4CCCC4)O[C@@H](CO)[C@@H]2O3)cc1 | x | 2 | x | x | x
COc1ccc(C(=O)c2sc(Nc3ccccc3)nc2N)cc1OC | 0 | 43* | -21 | 30 | -5
COc1cc(/C=C/C(=O)OCC(=O)NCCc2ccccc2)ccc1OC(F)F | 0 | 61* | 15 | -8 | -9
CC(C)(C)c1ccc2c(c1)OC(C(=O)N/N=C\c1ccc[nH]1)CO2 (stereo unspecified) | 24* | x | -4 | -20 | -10
NC(N)=N/N=C/c1ccc2cccc(OCc3ccccc3)c2n1 | 0 | x | 45* | -21 | -32
Cc1ccc(/C=C(\C#N)C(=O)Nc2c(C)cccc2C)s1 | 0 | 1 | -16 | 3 | 0
O=S(=O)(c1ccc(Cl)nc1)N1CCc2ccccc21 | 0 | 54* | 6 | -18 | 5
CCN=C1S/C(=C/c2ccc(-c3ccc(F)cc3)o2)C(=O)N1CC | -1 | 4 | 18 | -3 | -10
CC(C)N1CCc2c(sc(NC(=O)c3ccc(C(=O)c4ccccc4)cc3)c2C(N)=O)C1 | 1 | -11 | -6 | -7 | 29*
CCCNC(=O)C[C@@H]1C[C@@H]2c3cc(NC(=O)c4ccc5c(c4)OCO5)ccc3O[C@@H]2[C@@H](CO)O1 | x | 3 | x | x | x
Cc1nc(C(Cl)(Cl)Cl)nc2[nH]ccc(=O)c12 | 1 | 130* | -1 | -2 | -5
COc1ccc(NC(=O)CNc2ccc(C#N)cc2)cc1 | 0 | 6 | -7 | 0 | 6
CCC(=O)N1CC[C@@H]2[C@@H](CO)N(C)c3ccc(-c4ccccc4)cc3[C@@H]21 | x | 7 | x | x | x
C=CCn1c(=N)n(CC(=O)c2cccc([N+](=O)[O-])c2)c2ccccc21 | 0 | 3 | -18 | 4 | 6
CCC1S/C(=N/N=C/c2cccs2)NC1=O (stereo unspecified) | 0 | x | -23 | -2 | -5
COc1cccc(-c2cc(=O)[nH][nH]2)c1 | 0 | 3 | 10 | -1 | -1
Cc1ccc(NC(=O)[C@@H](Cc2ccccc2)NC(=O)[C@H]2O[C@@H](n3ccc(=O)[nH]c3=O)[C@H](O)[C@@H]2O)cc1C | x | 51* | x | x | x
O=C(O)Cc1ccc(NC(=O)c2ccc(NC(=O)c3ccco3)cc2)cc1 | 0 | x | 6 | 6 | 0
CCCCc1c(-c2ccccc2OC)ncn1Cc1cccc(F)c1F | x | 11 | x | x | x
